Rows were chosen to be rich in hits. Some 4.6% of all compounds tested hit in one or more screens of this group.
TRHR ag – activates the human TRH receptor; TRHR cells, calcium flux fluo-8, FDSS agonist mode; activation, % at 2 µM; actives 0.18% (n = 360,000); AID 493084; note: 0% is about no effect
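Agonist-mode FDSS calcium read (Ex 480/Em 530, 1 s cycles) in 1536-well TRHR cells with fluo-8 dye, after 10-cycle baseline and 23 nL compound addition; TRH at EC20 (10 nM final) added afterwards for the enhancer phase.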
TRHR PAM – TRH receptor (human) allosteric enhancement | actives 0.66% (n = 360,000) | TRHR cells, fluo-8 calcium fluorescence, EC20 TRH enhancement | enhancement, % at 2 µM | P34981 | AID 493056; in the data active = enhancement above about 30%; note: 0% is about no effect
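Enhancer read-out: after compound pinning and an initial kinetic agonist-mode read, an EC20 of TRH (10 nM final) was injected and fluo-8 calcium signal (Ex 480/Em 530) followed at 1 s/cycle for 100 cycles in TRHR-expressing cells.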
D1 antag – human D1 dopamine receptor antagonism. HEK293 TREx D1 cells, calcium flux, dopamine EC80; hits give low values. P21728. AID 504652. actives 3.2% (n = 360,000). activity change, negative = inhibition, % at 10 µM; in the data active = activity change below about -30%; note: % is set by controls: 0 for no effect and ±100 for the full control effect
Target sequence (P21728 whole entry, looked up): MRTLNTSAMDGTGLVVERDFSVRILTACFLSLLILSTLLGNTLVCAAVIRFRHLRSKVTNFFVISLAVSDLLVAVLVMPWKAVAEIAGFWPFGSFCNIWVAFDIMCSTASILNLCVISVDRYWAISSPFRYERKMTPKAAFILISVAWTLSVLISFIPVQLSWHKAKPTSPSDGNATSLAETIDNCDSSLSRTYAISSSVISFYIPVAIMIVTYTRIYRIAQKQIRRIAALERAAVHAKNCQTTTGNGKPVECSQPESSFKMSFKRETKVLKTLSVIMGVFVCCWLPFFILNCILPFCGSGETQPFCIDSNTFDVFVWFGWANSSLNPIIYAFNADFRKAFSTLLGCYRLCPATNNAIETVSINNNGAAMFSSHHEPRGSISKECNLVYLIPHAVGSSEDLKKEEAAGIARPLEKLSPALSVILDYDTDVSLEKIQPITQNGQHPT
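HEK293 T-REx cells expressing inducible, force-coupled D1 receptor; no-wash Ca dye, 30–90 min RT. Cmpd → 180 s read at 1 Hz → EC80 DA → 180 s read.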
D1 ag – agonists of human D1 dopamine receptor; HEK293 T-REx D1 cells, calcium flux, agonist mode; activation, % at 2 µM; actives 1% (n = 360,000); note: 0% is about no effect
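Agonism was scored from calcium flux recorded over 180 s (1 read/s) after pintool compound addition, following a 10-cycle baseline. Cells were inducible force-coupled HEK293 TREx D1, plated overnight at 30 C and loaded with no-wash calcium dye.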
D1 potentiator – potentiators of human D1 dopamine receptor; actives 0.036% (n = 360,000); potentiation, % at 10 µM; HEK293 TREx D1 cells, calcium flux, dopamine EC20 potentiation; P21728; in the data active = potentiation above about 30%; note: 0% is about no effect
Active calls of the source: *; nt = no result shown; ! = a repeat was not active. Cut-off read from the data, not from the text of the source, unless noted: active = activation above about 30%; inactive = the rest.

SMILES	TRHR ag	TRHR PAM	D1 antag	D1 ag	D1 potentiator
O=C(Cc1cccs1)Nc1cccc(-c2nc3ccccc3o2)c1	4	-1	-47*	2	0
Cn1c(=O)c2c(nc(CN3CCN(Cc4ccccc4)CC3)n2Cc2cccc(Cl)c2)n(C)c1=O	-1	-3	1	40*	-14
CCOC(=O)c1sc2ccccc2c1S(=O)(=O)NCc1ccccc1OC	1	1	-5	6	-4
CCN(CC)CCNC(=O)c1ccccn1	1	-2	-32*	1	0
CCn1cc([N+](=O)[O-])c(C(=O)N2N=C(c3cccc4ccccc34)CC2c2ccccc2O)n1 (stereo unspecified)	0	-9	12	0	12
Cc1ccc2nc(/C(C#N)=C/c3ccc(-c4cccc(Cl)c4)o3)[nH]c2c1	59*	4	1	277*	1
COc1ccc(NC(=O)c2cc3c(=O)n(Cc4ccco4)ccc3nc2C)cc1	0	3	3	0	2
Cc1ccc(C(=O)Nc2cc(C(F)(F)F)ccc2-n2cncn2)o1	-3	3	6	1	-7
Cc1ccc(CC(=O)N/N=C/c2ccc3c(c2)OCO3)cc1	0	1	2	-1	10
CCc1ccc(Nc2ccc(C(=O)O)cc2[N+](=O)[O-])cc1	1	-2	-3	1	0
CC(C)c1ccc(OCc2ccc(C(=O)O)o2)cc1	0	-2	4	5	-6
COc1cccc(-n2ccnc2SCC(=O)Nc2ccc(Cl)c(Cl)c2)c1	1	0	-17	8	-4
Cc1cc(=O)n2c(C(=O)Nc3ccc(F)c(Cl)c3)c(C(=O)Nc3cccc(C)c3C)sc2n1	0	4	1	2	0
Cc1csc(SCC(=O)Nc2ccc(C)c(F)c2)n1	-1	-3	-39*	1	3
Cc1ccc(-c2nnc3c4ccccc4c(C)nn23)cc1NC(=O)c1ccccc1Cl	0	-2	-5	-1	2
CCCN1CCCc2ccccc21	0	-2	-31*	0	7
COc1cc(/C=C2\C(=N)N3N=C(S(C)(=O)=O)SC3=NC2=O)ccc1OC(=O)c1cccs1	-1	9	4	0	-12
Cc1ccc(NC(=O)COC(=O)C2CC3C=CC2C3)cc1S(=O)(=O)N1CCCCC1 (stereo unspecified)	-1	-5	-21	6	9
CCN(CC)CCNc1nc2ccccc2n1C	0	-1	-37*	2	-1
CC1CCCCN1C(=O)c1ccc(Br)o1 (stereo unspecified)	0	32*	6	4	-1
Cc1nn(CCCC(=O)Nc2cc(C(F)(F)F)ccc2Cl)c(=O)c2c1sc1ccccc12	0	4	2	1	-1
Cc1cccc2cc(CN(CCCN(C)C)C(=S)NCCc3ccccc3)c(=O)[nH]c12	3	4	6	31*	-3
CCOC(=O)c1c(CC(C)C)csc1/N=C/C1C(=O)CC(C)(C)CC1=O	12	13	-4	32*	-2
COc1cccc(N(CC(=O)NC2CCCCC2)C(=O)c2snc(C(N)=O)c2N)c1	0	27	-35*	-1	-11
COc1ccc(NC(=O)c2ccc(-c3ccc(-c4noc(C)n4)cc3C)cc2)cc1N1CCN(C)CC1	0	1	-57*	14	-5
SMILES	TRHR ag	TRHR PAM	D1 antag	D1 ag	D1 potentiator
CC(=O)c1c(C)[nH]c(C(=O)OCC(=O)c2c[nH]c3ccccc23)c1C	0	-1	-31*	4	-3
CC1Cc2ccccc2N1Cc1cc(=O)c(OCC(=O)Nc2ccccc2)co1 (stereo unspecified)	0	1	-33*	3	-4
COc1ccc(N(C(=O)/C=C\C(=O)Nc2ccc(C)cc2)C(C(=O)NCc2ccco2)c2ccc(C)cc2)cc1 (stereo unspecified)	0	8	9	-1	0
CCCc1cc(=O)[nH]c(Nc2ccc(OCC)cc2)n1	0	-6	-84*	9	4
O=C(O)/C=C\C(=O)Nc1ccc(N2CCN(c3ccc(F)cc3)CC2)cc1	-1	-2	12	0	-4
Cc1ccc2cccc(OCCOCCOc3ccccc3Br)c2n1	0	5	15	3	5
COc1ccc(Nc2cc(C(=O)NCCCN3CCOCC3)c3ccccc3n2)cc1	1	1	-10	2	-4
COc1ccc(CNc2nc3ccccc3n2CCN2CCCCC2)c(OC)c1	3	-4	-41*	13	-9
CCOC(=O)C(Cc1ccccc1)NC(=O)CCc1nnc2ccc(N3CCOCC3)nn12 (stereo unspecified)	0	-3	-30*	2	-6
Fc1ccc(-n2cc(CNCCc3cccnc3)c(-c3ccccc3Cl)n2)cc1	1	9	-4	61*	12
CCN(CC)CCn1c2ccc(F)cc2c2nc(C)sc21	-1	-1	-5	-3	-1
COc1ccccc1Nc1c2c(nc3ccc(NC(=O)c4cccc(F)c4)cc13)CCCC2	-2	-3	15	2	5
O=C(COc1ccc(Cl)cc1)Nc1ccc(C(=O)OCc2cc(=O)n3ccsc3n2)cc1	0	18	-12	3	-1
Cc1oc2ncn(C)c(=O)c2c1C(=O)N1CCN(c2ccccc2F)CC1	0	-2	5	0	-3
O=C(CCCO)CCCCCCCCC[C@H]1N[C@H](CO)[C@@H](O)[C@@H]1O	0	-6	-45*	1	0
COC(=O)c1cc2occc2n1CC(=O)Nc1ccc(N(C)C)cc1	0	-2	15	4	-1
CCOC(=O)c1c(/N=C/C2=C(O)CCCC2=O)sc(C)c1C	-2	-12	-22	-1	5
CCN(CC)C(=O)CN(c1cc2c(cc1OC)oc1ccccc12)S(=O)(=O)c1ccccc1	1	-4	-68*	2	-11
Cn1nc(C(=O)NCc2ccccc2Cl)c2c1-c1ccccc1S(=O)(=O)C2	-1	-2	-31*!	3	1
O=S(=O)(c1cccc(Cl)c1)c1nnn2c1nc(NC1CCCC1)c1sccc12	0	8	-72*	6	-8
COc1ccc(-c2cc3nc(C)c(CCC(=O)NC(C)c4ccccc4)c(C)n3n2)c(OC)c1 (stereo unspecified)	0	2	-7	-1	-1
COc1cccc(-n2c(=O)c3sc4ccccc4c3n(CC(=O)Nc3ccccc3OC)c2=O)c1	0	-6	-6	8	-3
COCCc1nn2c(=O)cc(COC(=O)c3ccc(Br)cc3)nc2s1	0	-5	-4	8	-7
Cc1ccccc1CNS(=O)(=O)c1ccccc1[N+](=O)[O-]	0	32*	6	1	-4
O=[N+]([O-])c1ccc2[nH]ncc2c1	1	4	-44*	4	-9
Cc1cc(=O)[nH]c(-n2[nH]c3c(c2=O)CCCC3)n1	0	1	-37*	21	-4
CSCC[C@H](NC(=O)Cc1ccc(Cl)cc1)C(=O)N1CCC2(CC1)NCCc1[nH]cnc12	0	10	-2	1	4

High-throughput results deposited in PubChem by National Center for Advancing Translational Sciences (NCATS).
